According to ChEMBL document CHEMBL4513216, “Probing the Open Global Health Chemical Diversity Library for Multistage-Active Starting Points for Next-Generation Antimalarials” (ACS Infect Dis, 2020):
In all, about 69,000 compounds went through this assay and about 8,600 (12%) showed an effect of 50% or more. The sample as a whole holds a higher share of strong results than the screen did.

What follows are compounds tested on Plasmodium berghei (assay: Screen against P. berghei liver stage (PbLuc), transformed with Luciferase, at 10uM). Conditions: tested at 10 uM.
Assay type: functional, HepG2

Structure (SMILES) | INHIBITION
CC(CNC(=O)c1ccn(-c2ccc(F)cc2)n1)Cn1cccn1 (stereo not drawn) | 39.6%
O=S(=O)(C1CC1)N1C[C@H]2CCC[C@@]2(COc2ccccn2)C1 | 0.79%
O=C(Cc1ccccn1)N1CCc2ncnc(N3CCCC3)c2CC1 | -10.3%
O=C(c1nn[nH]c1Nc1ccc(Cl)cc1)N1CCCCCC1 | 72%
Cn1ncc2c1CCCC2NCc1cccc2c1OCCCO2 (stereo not drawn) | 50.3%
CCCc1nc2c(c(C)c(C)n2Cc2cccnc2)c(N)c1CC | 75.2%
Cc1occc1C(=O)N1CCCC2(CCN(c3ccsc3)C2=O)C1 (stereo not drawn) | 56.7%
Cn1cc(CCNC(=O)NCc2ccc3c(c2)OCCO3)cn1 | 24.5%
O=C(CCn1cnc2cc(F)c(F)cc21)N1CCN(C2CC2)CC1 | -27.6%
CC(Cn1cccn1)NC(=O)c1cc(C2CC2)nc2c1cnn2C (stereo not drawn) | -6.18%
COc1ccc(COCC(O)CNC(=O)Cc2ccc(C)cc2)cc1 (stereo not drawn) | 11.2%
CCn1cnnc1C1CCN(C(=O)c2cccc(OC)c2OC)CC1 | 22.3%
CCOc1cccc(CNc2cncc(-n3cccn3)n2)c1 | 31.6%
Cc1cnn(C2CN(CC(=O)NCCc3c[nH]c4ccccc34)C2)c1 | 10%
c1ccc(CCN2CCN(c3ncnc4[nH]ccc34)CC2)cc1 | 33%
CC(=O)c1cccc(NC(=O)COc2c(C)n(C)ccc2=O)c1 | -19%
O=C1CNc2ncnc(N3CCN(c4ccccc4F)CC3)c2N1 | 59%

Structure (SMILES) | INHIBITION
Cn1cc(N2CCCC(SCc3nc(C4CC4)no3)C2=O)cn1 (stereo not drawn) | 51.2%
CC(NC(=O)c1ccoc1)c1ccc2c(c1)CCC(=O)N2 (stereo not drawn) | -6.14%
CC(C)[C@H]1CN(Cc2c[nH]cn2)C[C@@H]1NC(=O)CC1CCC1 | 57.3%
CCN(c1ccc(C(=O)NCCCN2CCOCC2)cc1)S(=O)(=O)CC | -0.79%
Cc1nn(C)cc1CN1C[C@H]2CC[C@@H](C1)N(Cc1c(C)noc1C)C2=O | -4.4%
Cc1ncc(CN2CCCC(c3cc(C(F)(F)F)[nH]n3)C2)s1 (stereo not drawn) | -17.6%
CC(=O)N1CCCC1c1csc(Nc2cnccn2)n1 (stereo not drawn) | 13.5%
CC(=O)N1CC(=O)N(c2ccccc2)CC12CCN(CC1CC1)C2 (stereo not drawn) | 27.9%
CN(Cc1cnc(N)nc1)C(=O)c1coc(COc2ccccc2)n1 | 27.6%
CN(C)CCO[C@H]1CN(Cc2ccco2)[C@@H]2COC[C@H]12 | 30.3%
CS(=O)(=O)N1CCC(Cc2cnc(Br)cn2)CC1 | 33.2%
COc1ccc(C(C)N2CCC(C(=O)N(C)C)CC2)cc1Cl (stereo not drawn) | 24.8%
CC(NC(=O)CCCN(C)C)c1cn(-c2ccccc2)nn1 (stereo not drawn) | 21.8%
CC(C)c1noc(CN(C)C(c2ccc(F)cc2)c2cccnc2)n1 (stereo not drawn) | 38.6%
Cc1noc(C)c1-c1nc(C2CCCN(C(=O)CCN)C2)ccc1CO (stereo not drawn) | -10.2%
COCCNC(=O)c1cc(-c2cc[nH]n2)n2ccccc12 | -22.5%
